Source: PubChem BioAssay
This is a sample that favours compounds with a hit; in the whole collection about 3.8% have one here.
HSF1 activator: increases HSF-1 driven luciferase reporter signal | NIH3T3-HGL HSF-1 luciferase reporter, MG132, 8 h; 100% = twice DMSO control signal | hit rate 1.7% among 300,000 | activation, % at 9 µM;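 active means mean replicate activation of at least 50% with a set share of replicates each reaching 50%; inconclusive means only one of those two conditions met; inactive means mean below 50% and too few replicates reaching it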;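 further: 0% = median of the neutral control wells and 100% = twice that signal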
Wnt act: Wnt/beta-catenin pathway activation | activation, % at 9.35 µM | AID 743398 | hit rate 1.2% among 300,000 | Wnt/beta-catenin reporter cell assay, activator, plate reader; in the data active means activation above about 30%, passing the limit was not always enough; inconclusive means no clear call, values can overlap the other calls;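 further: 0% = neutral control wells and 100% = positive control wells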
HSF1 inhib: HSF1 inhibition; NIH3T3-HGL HSE-luciferase, MG132-induced, luminescence 8 h; active compounds read low; hit rate 0.77% among 300,000; activity change, negative = inhibition, % at 7.5 µM (by protocol);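 active means more than half of replicate wells show activity change below -50%, luminescence cut by over half; inconclusive means some wells, but at most half, below -50%; inactive means no replicate well below -50%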;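 further: luciferase reports HSF-1 transcriptional activity via heat shock element; 0% = median of DMSO wells and -100% = zero luminescence signal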
MITF TRPM1 HTS: MITF TRPM1 promoter activation in melanoma cells. SK-MEL-5 TRPM1-promoter luciferase, 24 h; % of positive control, neutral wells = 0. activation, % at 12.5 µM. hit rate 0.75% among 300,000. AID 588334;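 active means mean activation of at least 80% with every replicate also reaching 80%; inconclusive means mean reaches 80% but some replicate falls short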;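 further: 0% = neutral control wells and 100% = parthenolide positive control wells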
esBAF inh: inhibitors of esBAF chromatin remodeling in mouse ES cells; hit rate 2% among 350,000; reporter increase, % at 12.5 µM; Bmi1-luciferase knock-in reporter, 24 h; 100% = twice the neutral-well signal; in the data active means activation above about 40%; inconclusive means no clear call, values can overlap the other calls;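 further: 0% = median of the plate's neutral control wells and 100% = double that signal; a rise in the Bmi1 reporter signal indicates esBAF inhibition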
Active calls of the source: *.

CN1C(=O)c2cc(NC(=O)Nc3cccc(Cl)c3)ccc2OC[C@H]2O[C@@H](CC(=O)O)CC[C@H]21 was read as esBAF inh -1.7.
CCc1cc2cc(C(=O)Nc3ccc(F)cc3)sc2s1 was read as HSF1 activator 9.1, Wnt act 48.9*, HSF1 inhib -3.3, MITF TRPM1 HTS 36.8 and esBAF inh 32.4.
COc1cc(C2C3=C(CC(C)(C)CC3=O)Nc3c2c(=O)[nH]c(=O)n3Cc2ccccc2)ccc1O (stereo unspecified) was read as HSF1 activator 10.3, Wnt act 32.6*, HSF1 inhib -3.5 and MITF TRPM1 HTS -9.4.
CC(C)C(=O)Nc1cccc(C(=O)Nc2nnc(C(C)C)s2)c1 was read as HSF1 activator 31.7, HSF1 inhib 22.4, MITF TRPM1 HTS 91.3* and esBAF inh 8.9.
`O=C(CCC(=O)c1ccc(Br)cc1)Nc1cccnc1` gave HSF1 activator -88.3, Wnt act -3.2, HSF1 inhib -85.0*, MITF TRPM1 HTS -9.3 and esBAF inh -0.7.
For C[C@@H]1CN([C@@H](C)CO)C(=O)c2cc(NC(=O)CCC(F)(F)F)ccc2O[C@H]1CN(C)Cc1ccccc1 the results were esBAF inh 5.7.
For Cc1ccc(C(=O)Nc2nnc(COCCO)s2)cc1 the results were Wnt act -0.2 and esBAF inh 49.7*.
For CCOC(=O)CSc1cc(CS(C)(=O)=O)nc(-c2ccccn2)n1 the results were HSF1 activator -69.9, Wnt act -1.0, HSF1 inhib -61.2*, MITF TRPM1 HTS 9.8 and esBAF inh -3.0.
`CCOc1ccc(NC(=O)CCCCn2c(=O)[nH]c3ccsc3c2=O)cc1` gave HSF1 activator -10.4, Wnt act 36.8*, HSF1 inhib -5.8, MITF TRPM1 HTS 8.6 and esBAF inh 4.5.
COc1ccc2nc(NC(=O)CCc3ccc(OC)c(OC)c3)sc2c1 was read as HSF1 activator -11.6, Wnt act -1.7, HSF1 inhib -2.8 and MITF TRPM1 HTS 18.6.
Screening COc1cc(NC(=O)c2nccnc2N)cc(C(=O)Nc2cccc(C(F)(F)F)c2)c1 returned HSF1 activator 9.4, Wnt act -1.1, HSF1 inhib 7.5, MITF TRPM1 HTS -22.1 and esBAF inh -2.8.
Cc1cccc(NC2SC(=O)N(c3ccccc3)C2=O)c1 (stereo unspecified) was read as HSF1 activator 41.0, HSF1 inhib 19.8, MITF TRPM1 HTS 0.1 and esBAF inh 54.8*.
Screening Cc1ccc(S(=O)(=O)N(C)CC(=O)Nc2cc(C)ccn2)cc1 returned HSF1 activator -17.0, Wnt act 37.7*, HSF1 inhib -21.7, MITF TRPM1 HTS 7.3 and esBAF inh 66.0*.
For COCC(=O)Nc1ccc2c(c1)[C@@H]1C[C@@H](CC(=O)NCC3CC3)O[C@H](CO)[C@@H]1O2 the results were esBAF inh -2.5.
`CN1[C@H](C(=O)NCCc2ccccc2)[C@@H](CO)[C@@H]2Cn3c(cccc3=O)[C@@H]21` gave esBAF inh 1.2.
CCCC1=Nc2cc(C(=O)NCCCN3CCOCC3)ccc2Sc2ccccc21 was read as HSF1 activator 2.1, Wnt act -1.9, HSF1 inhib 2.0, MITF TRPM1 HTS -2.6 and esBAF inh -2.5.
For CCOc1ccc(/C=C/C(=O)c2c(O)c3ccccc3oc2=O)cc1 the results were HSF1 activator 15.9, HSF1 inhib -1.5, MITF TRPM1 HTS -9.7 and esBAF inh 0.7.
O=c1c2ccccc2nc(N/N=C/c2c(O)ccc3ccccc23)n1O was read as HSF1 activator 1.3, HSF1 inhib 4.6, MITF TRPM1 HTS -25.6 and esBAF inh -3.1.
For CC(=O)c1cc(C#N)c(NCc2ccccc2)nc1C the results were HSF1 activator 26.3, Wnt act -4.2, HSF1 inhib 2.4 and MITF TRPM1 HTS 20.5.
Screening CN(C)c1ccc(-c2cccc3nccn23)cc1 returned Wnt act 0.2 and esBAF inh 5.1.
C/C(=N\Nc1nc(C)cc(-c2ccccc2)n1)c1ccc(O)cc1 was read as HSF1 activator -0.3, Wnt act 3.5, HSF1 inhib -7.0 and esBAF inh 20.2.
COc1ccccc1NC(=O)N[C@H]1CC[C@H](CCn2cc(C3(O)CCCC3)nn2)O[C@@H]1CO was read as esBAF inh 1.7.
`CC(C)NC(=O)Nc1ccc2c(c1)C(=O)N([C@H](C)CO)C[C@@H](C)[C@H](CN(C)Cc1ccc(Cl)c(Cl)c1)OCCCC[C@@H](C)O2` gave esBAF inh -0.1.
COc1ccc(C2=NN(C(=O)CN3CCCCC3)C(c3ccc(C)cc3)C2)cc1 (stereo unspecified) was read as HSF1 activator 14.8, Wnt act -1.0, HSF1 inhib 2.9, MITF TRPM1 HTS -1.9 and esBAF inh -1.4.
CCOC(=O)c1c(NC(=O)c2ccco2)n(C2CCCCC2)c2nc3ccccc3nc12 was read as HSF1 activator 78.3*, HSF1 inhib 50.2 and MITF TRPM1 HTS -3.5.
Screening Cc1cc(NC(=O)CC2CCCC2)ccc1Br returned HSF1 activator 39.5, Wnt act 12.9, HSF1 inhib 35.2, MITF TRPM1 HTS 63.3 and esBAF inh 65.3*.
Screening C[C@@H]1CN([C@@H](C)CO)C(=O)Cc2cc(NS(=O)(=O)c3cccs3)ccc2O[C@H]1CN(C)Cc1ccccc1 returned esBAF inh -6.4.
For O=C(CCCOc1ccc(Cl)cc1Cl)Nc1ccccc1C(=O)O the results were HSF1 activator 29.8, Wnt act inconclusive, HSF1 inhib 35.4, MITF TRPM1 HTS 50.1 and esBAF inh 78.9*.
`O=C(COc1ccc(Cl)cc1Cl)NCc1ccncc1` gave HSF1 activator 14.2, HSF1 inhib -3.2, MITF TRPM1 HTS 0.0 and esBAF inh -1.5.
Screening O=C(c1ccccn1)N1C[C@@H]2[C@H](c3ccccc31)[C@@H](CO)N2C(=O)CC1CC1 returned esBAF inh -5.3.
Screening O=C(Nc1ccc(F)cc1F)NC1CC1 returned HSF1 activator 5.6, Wnt act -0.1, HSF1 inhib -13.4 and MITF TRPM1 HTS -6.3.
Screening COc1cc(C)ccc1OCCCOc1ccccc1Cl returned HSF1 activator 34.5, HSF1 inhib 22.5, MITF TRPM1 HTS 126.4* and esBAF inh 71.2*.
Screening CC1CCN(C(=O)CSc2nc3c(cnn3-c3ccc(Cl)cc3)c(=O)[nH]2)CC1 returned HSF1 activator -89.1, Wnt act 2.3, HSF1 inhib -85.8*, MITF TRPM1 HTS 5.5 and esBAF inh 3.9.
O=C(NC1CCC1)[C@H]1[C@H](CO)[C@H]2Cn3c(ccc(-c4ccccc4)c3=O)[C@H]2N1Cc1ccccn1 was read as esBAF inh -2.1.
For COc1c(C(=O)Nc2ccc(Br)cn2)ccc2ccccc12 the results were HSF1 activator 33.1, Wnt act 28.9, HSF1 inhib 7.1, MITF TRPM1 HTS 66.7 and esBAF inh 49.0*.
`COCc1nn2c(N)c(-c3ccccc3)cnc2c1-c1ccccc1` gave HSF1 activator -43.8, Wnt act 8.4, HSF1 inhib -26.3, MITF TRPM1 HTS 107.8* and esBAF inh 50.2*.
